Assay in all cases: NCI-60 one-dose screen, 48 h (100 = growth as untreated, 0 = no growth, -100 = all killed)
One assay relates to SK-MEL-2 melanoma. The following applies: 10 µM unless noted.
The next assay relates to EKVX NSCLC. The following applies: 10 µM unless noted.
For the next assay, the system named is SN12C renal. The following applies: 10 µM unless noted.
A further assay deals with UO-31 renal. The following applies: 10 µM unless noted.
The subject of the next assay is TK-10 renal. The conditions noted are these: 10 µM unless noted.
Another assay has as its system CAKI-1 renal. The conditions noted are these: 10 µM.
Another assay concerns A498 renal. The following applies: 10 µM unless noted.
The subject of a further assay is CCRF-CEM leukemia. The following applies: 10 µM unless noted.
Another assay relates to MOLT-4 leukemia. The following applies: 10 µM unless noted.
A further assay concerns SR leukemia. The conditions noted are these: 10 µM unless noted.
For a further assay, the system named is RPMI-8226 leukemia. The conditions noted are these: 10 µM unless noted.
For a further assay, the system named is OVCAR-8 ovarian. The following applies: 10 µM unless noted.
A further assay has as its system OVCAR-4 ovarian. The following applies: 10 µM unless noted.
In a further assay the test system is SK-OV-3 ovarian. The following applies: 10 µM unless noted.
The test system of another assay is IGROV1 ovarian. The conditions noted are these: 10 µM unless noted.
Another assay deals with OVCAR-3 ovarian. The conditions noted are these: 10 µM unless noted.
Another assay has as its system HS 578T breast. The following applies: 10 µM unless noted.
Another assay has as its system NCI/ADR-RES ovarian. The conditions noted are these: 10 µM unless noted.
A further assay concerns ACHN renal. The conditions noted are these: 10 µM unless noted.
The test system of a further assay is OVCAR-5 ovarian. The conditions noted are these: 10 µM unless noted.

Structures are written as SMILES. This is part of a sample that, as a whole, favours compounds with a hit. Of some 83,000 tested, about 20% had one in any assay.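 The endpoint reported here, percent growth, reads 100 for growth as untreated, 0 for no net growth and -100 for all cells dead.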 Unmarked numbers belong to inactive results. Activity calls are given as the source filed them. The calls were made as follows: active = growth percent below 10; inactive = the rest.

As to `C=C1c2c(Cl)ccc(O)c2C(O)=C2C(=O)[C@]3(O)C(O)=C(C(N)=O)C(=O)[C@@H](N(C)C)[C@@H]3[C@@H](O)[C@H]12`, the growth in the assay on SK-MEL-2 melanoma was -10.9% (active); in the assay on EKVX NSCLC, 36.4%; with SN12C renal it was 10.8%; in the assay on UO-31 renal, 4.78% (active); with TK-10 renal it was 7.64% (active); in the assay with CAKI-1 renal, 3.62% (active). Further, the growth in the assay on A498 renal is -10% (active); with CCRF-CEM leukemia it was 4.46% (active); with MOLT-4 leukemia, -11.5% (active); with SR leukemia, -8.97% (active); in the assay on RPMI-8226 leukemia, 13.2%; in the assay on OVCAR-8 ovarian it was 9.79% (active). Also, the growth in the assay on OVCAR-4 ovarian is 23.7%; with SK-OV-3 ovarian, 11.2%; in the assay on IGROV1 ovarian, -2.89% (active); in the assay on OVCAR-3 ovarian it was -16.2% (active); with HS 578T breast, 5.86% (active); in the assay on NCI/ADR-RES ovarian, 61.2%.
On to `CCOc1ccccc1C(=O)N1CCN(c2cc(Cl)cc(Cl)c2)CC1`, for which the growth in the assay on SK-MEL-2 melanoma was 18.5%; with EKVX NSCLC, 34.1%; in the assay with SN12C renal, 25.7%; in the assay on UO-31 renal, 24.9%; in the assay on TK-10 renal it was 55.5%; in the assay with ACHN renal it was 21.9%. Besides, the growth is 7.43% (active) with CCRF-CEM leukemia; 7.37% (active) with MOLT-4 leukemia; 1.53% (active) with RPMI-8226 leukemia; 11.2% in the assay on OVCAR-8 ovarian; 46.6% in the assay with OVCAR-5 ovarian; 31.7% in the assay with OVCAR-4 ovarian. Further, the growth in the assay on IGROV1 ovarian is 13.8%; in the assay on OVCAR-3 ovarian, -22.7% (active); with HS 578T breast, 41.3%; with NCI/ADR-RES ovarian, 14.5%.
Turning to `Cc1[nH]n(C(=O)c2ccncc2)c(=O)c1N=Nc1ccc(S(=O)(=O)Nc2ccncn2)cc1`, the growth is 116% in the assay on SK-MEL-2 melanoma; 94.4% in the assay on EKVX NSCLC; 97% with SN12C renal; 85.1% with UO-31 renal; 101% in the assay with TK-10 renal; 104% with ACHN renal. The growth is 111% in the assay on A498 renal; 102% in the assay with MOLT-4 leukemia; 60.1% in the assay on RPMI-8226 leukemia; 104% in the assay with OVCAR-8 ovarian; 114% in the assay with OVCAR-5 ovarian; 103% with OVCAR-4 ovarian. Further, the growth is 111% in the assay with SK-OV-3 ovarian; 101% with IGROV1 ovarian; 106% in the assay with OVCAR-3 ovarian; 96.7% in the assay with HS 578T breast; 114% with NCI/ADR-RES ovarian.
As to `Oc1ccc(O)c(-[n+]2ccccc2)c1`, the growth in the assay on SK-MEL-2 melanoma is 101%; in the assay with EKVX NSCLC, 105%; with SN12C renal it was 98.1%; with UO-31 renal it was 94%; in the assay with TK-10 renal, 100%; with ACHN renal it was 107%. Besides, the growth is 91.9% with MOLT-4 leukemia; 93.7% in the assay on SR leukemia; 99.7% in the assay on RPMI-8226 leukemia; 99.5% in the assay on OVCAR-8 ovarian; 108% in the assay on OVCAR-5 ovarian; 108% in the assay with OVCAR-4 ovarian. For the same molecule, the growth was 98.7% in the assay with SK-OV-3 ovarian; 107% with IGROV1 ovarian; 109% in the assay on OVCAR-3 ovarian; 96% in the assay on HS 578T breast; 108% with NCI/ADR-RES ovarian.
For the molecule `COc1cc(/C=C\c2cc(/C=C\c3ccc(O)c(OC)c3)n(C(=O)CNc3ccccc3OC)n2)ccc1O`, the growth was 61.2% in the assay on SK-MEL-2 melanoma; 91.6% with EKVX NSCLC; 75.4% in the assay on SN12C renal; 46.4% in the assay with UO-31 renal; 113% in the assay on TK-10 renal; 45.3% in the assay on ACHN renal. Further, the growth in the assay with CCRF-CEM leukemia was 45.2%; with MOLT-4 leukemia it was 58.6%; in the assay on SR leukemia, 2.38% (active); with RPMI-8226 leukemia, 80.1%; in the assay with OVCAR-8 ovarian, 84.6%; in the assay with OVCAR-5 ovarian, 102%. In addition, the growth in the assay on OVCAR-4 ovarian was 84.2%; with SK-OV-3 ovarian it was 83.8%; in the assay on IGROV1 ovarian it was 90.5%; with OVCAR-3 ovarian it was 59.7%; with HS 578T breast, 49.8%; with NCI/ADR-RES ovarian, 54.4%.
As for `Nc1ccc(S(=O)(=O)Nc2ccnn2-c2ccccc2)cc1`, the growth in the assay with SK-MEL-2 melanoma is 115%; with EKVX NSCLC, 93.8%; in the assay with SN12C renal, 99.7%; in the assay on UO-31 renal it was 82.4%; in the assay with TK-10 renal it was 117%; with CAKI-1 renal, 92.7%. Besides, the growth is 107% with A498 renal; 107% in the assay on CCRF-CEM leukemia; 98.1% with MOLT-4 leukemia; 95.5% with SR leukemia; 117% in the assay on RPMI-8226 leukemia; 93.7% in the assay on OVCAR-8 ovarian. Moreover, the growth in the assay on OVCAR-4 ovarian was 109%; with SK-OV-3 ovarian, 103%; in the assay with IGROV1 ovarian it was 107%; with OVCAR-3 ovarian, 111%; with HS 578T breast, 103%; with NCI/ADR-RES ovarian, 103%.
As to `Cc1ccc(-c2nc3c(N=Nc4ccc(S(N)(=O)=O)cc4)c(N)nn3c(N)c2C#N)cc1`, the growth with SK-MEL-2 melanoma is 27%; in the assay on EKVX NSCLC, 69.8%; in the assay with SN12C renal, 33.2%; in the assay on UO-31 renal it was 69%; in the assay with TK-10 renal, 65.8%; in the assay with CAKI-1 renal, 41%. The growth in the assay with A498 renal was 59.3%; in the assay on CCRF-CEM leukemia, 11.9%; in the assay on MOLT-4 leukemia, 3.58% (active); in the assay on SR leukemia, 28.9%; in the assay on RPMI-8226 leukemia, -16.4% (active); in the assay on OVCAR-8 ovarian it was 44.1%. For the same molecule, the growth with OVCAR-5 ovarian was 78.7%; in the assay with OVCAR-4 ovarian, 52.2%; in the assay on SK-OV-3 ovarian it was 63.8%; with IGROV1 ovarian, 37.4%; in the assay on OVCAR-3 ovarian it was 23.6%; with HS 578T breast, 39.4%. Further, the growth in the assay on NCI/ADR-RES ovarian is 99.9%.
On to `C/C(=N/NC(=O)Cn1c2ccccc2c2ccncc21)c1cccs1`, for which the growth is 96.6% in the assay on SK-MEL-2 melanoma; 103% in the assay on EKVX NSCLC; 104% with SN12C renal; 94.5% with UO-31 renal; 127% in the assay on TK-10 renal; 103% in the assay with ACHN renal. Also, the growth with CCRF-CEM leukemia is 91.1%; in the assay on MOLT-4 leukemia it was 83.1%; in the assay on SR leukemia it was 83.3%; in the assay with RPMI-8226 leukemia it was 87.4%; with OVCAR-8 ovarian it was 92.8%; in the assay with OVCAR-5 ovarian it was 112%. The growth with OVCAR-4 ovarian was 99.8%; in the assay on SK-OV-3 ovarian, 102%; in the assay with IGROV1 ovarian, 90.6%; with OVCAR-3 ovarian it was 103%; with HS 578T breast it was 91.1%; with NCI/ADR-RES ovarian, 101%.
With `CCCOC(=O)c1ccc([N+](=O)[O-])o1`, the growth in the assay with SK-MEL-2 melanoma is 102%; in the assay with EKVX NSCLC, 112%; in the assay with SN12C renal, 103%; in the assay with UO-31 renal, 96.2%; in the assay with TK-10 renal, 104%; in the assay on ACHN renal, 105%. In addition, the growth is 97.4% in the assay with CCRF-CEM leukemia; 97.5% with RPMI-8226 leukemia; 109% in the assay with OVCAR-8 ovarian; 99.5% in the assay on OVCAR-5 ovarian; 95.1% in the assay with OVCAR-4 ovarian; 113% with SK-OV-3 ovarian. The growth was 102% in the assay on IGROV1 ovarian, 123% with OVCAR-3 ovarian and 104% with NCI/ADR-RES ovarian.

Values taken from PubChem BioAssay (NCI).
